Screening data (PubChem BioAssay)
In the library only some 8.1% were active in any assay of this set; here they are far more common.
SW480 rerep: DNA re-replication induction in SW480 cells. SW480 DNA re-replication, Hoechst DNA content imaging, 48 h. 340,000 tested, 1.8% active. AID 624297. Potency, µM (titrated, usually from 46.1 µM), hits mostly activators; further: nearly all actives have a fitted effect of over 55% in size
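Cells (250 per well) received 23 nL compound or DMSO by pin tool and were kept 48 hr at 37 C, 5% CO2. Nuclei were then stained with Hoechst for 40 min and scanned for DNA content.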
ELG1 DNA repair: blocks ELG1-dependent DNA repair in HEK293T cells; HEK293T ELG1-luciferase reporter, luminescence, 16 h; DNA damage induced by 5-fluorouridine; Potency, µM (titrated, usually from 46.1 µM), most hits filed as inhibitors; 330,000 tested, 2.3% active; AID 504467; further: nearly all actives have a fitted effect of over 55% in size
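Overnight (16 hr) co-exposure of 2,000 cells/well to 5-fluorouridine and compound at 37 °C preceded detection. Luciferase was quantified via ONE-Glo luminescence; loss of signal denotes inhibition.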
KB-3-1 tox: kills parental KB-3-1 adenocarcinoma cells | Potency, µM (doses to about 46.1 µM), actives largely listed as cytotoxic | 400,000 tested, 1.4% active | AID 1347075 | KB-3-1 viability, CellTiter-Glo ATP luminescence, 72 h; further: nearly all actives have a fitted effect of over 60% in size
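Here the drug-naive KB-3-1 line serves as comparator for MDR sub-line selectivity; cells received compound titrations, 72 h at 37 °C, then CellTiter-Glo readout.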
MCF10A rereplic: DNA re-replication induction in MCF 10a cells; MCF 10A DNA re-replication, Hoechst nuclear intensity, 48 h; Potency, µM (titrated, usually from 46.1 µM), actives largely listed as activators; 350,000 tested, 2.9% active; AID 624296; further: nearly all actives have a fitted effect of over 50% in size
KB-V1 cytotox: KB-V1 MDR subline cytotoxicity. KB-V1 MDR cells viability, CellTiter-Glo, 72 h. Potency, µM (top dose mostly 46.1 µM), hits mostly cytotoxic. 400,000 tested, 3.4% active; further: nearly all actives have a fitted effect of over 60% in size
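KB-V1 cells (P-gp-expressing MDR subline of KB-3-1) in phenol-red-free DMEM with 10% FBS were exposed to library compounds over a concentration series for 72 h at 37 degrees C. Viability read by CellTiter-Glo luminescence; concentration-effect curves fitted after normalization.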
Each line names hits and unclear results; the compound was inactive in the other large screens. The call rests on the fitted dose curve; in most records, active means well fitted curve in the direction sought with a large enough effect; inconclusive means small, poorly fitted or top-dose-only effect, or another doubt; inactive means no such curve, though single readings can be large; an effect the other way counts as inactive or inconclusive.

COc1ccc(-[n+]2c(-c3ccccc3)cc(-c3ccc(C)cc3)cc2-c2ccccc2)cc1	SW480 rerep inconclusive, ELG1 DNA repair 3.7µM, KB-3-1 tox 2.6µM, MCF10A rereplic inconclusive
CC(C)C[C@H]1CN([C@@H](CC(C)C)CN2CCCC2CN2C(=S)NC[C@@H]2Cc2ccc(O)cc2)C(=S)N1CC1CCCCCC1 (some centres not stated)	KB-3-1 tox inconclusive, MCF10A rereplic inconclusive, KB-V1 cytotox inconclusive (no result: ELG1 DNA repair)
Cc1nc2cc(C(F)(F)F)ccc2n1C1CCN(Cc2nnnn2Cc2cccs2)CC1	KB-V1 cytotox inconclusive
COc1cc(/C=C2\C[C@H]3[C@@H]4CC=C5C[C@@H](N6CCCC6)CC[C@]5(C)[C@H]4CC[C@]3(C)[C@H]2O)cc(OC)c1OC	MCF10A rereplic inconclusive, KB-V1 cytotox 2.9µM (no result: ELG1 DNA repair)
O=[N+]([O-])c1cccc(CN2CC=C(c3ccc(F)cc3)CC2)c1	KB-3-1 tox 9.2µM
OC1(c2ccc(F)cc2)CC2CCC(C1)N2Cc1nnnn1C1CCCC1 (configuration not stated)	ELG1 DNA repair inconclusive
CCC(=Nc1ccc2c(c1)CCC2)c1c(O)n(C)c(=O)n(C)c1=O	ELG1 DNA repair inconclusive
CCOC(=O)[C@]12Cc3cc(OC)ccc3[C@H]1N(CC(=O)OC)C(=O)c1ccccc12	none (no result: SW480 rerep, ELG1 DNA repair, MCF10A rereplic)
COC1CC2C=C(C)C=CC=CC(=O)NC(c3ccccc3)CC=CCCC(O)CC(=O)C2=C1O (configuration not stated)	KB-3-1 tox 5.8µM, KB-V1 cytotox 5.8µM (no result: SW480 rerep, ELG1 DNA repair, MCF10A rereplic)
C=C1C(=O)O[C@H]2[C@H]1[C@H](OC(=O)CC(=O)O[C@@H]1C[C@@H](C)[C@@H]3C=CC(=O)[C@@]3(C)[C@H]3OC(=O)C(=C)[C@H]13)C[C@@H](C)[C@H]1C=CC(=O)[C@]12C	ELG1 DNA repair inconclusive, MCF10A rereplic 2.3µM
O=C(c1cc2cc(Cl)ccc2[nH]1)N1CCC2(CC1)OCCO2	ELG1 DNA repair inconclusive, MCF10A rereplic 23µM
CN(C)CCN=Cc1c(O)n(CCC2=CCCCC2)c(=O)[nH]c1=O	none
FC(F)(F)c1ccc2c(c1)ncn2C1CCN(Cc2nnnn2C2CCCCC2)CC1	ELG1 DNA repair inconclusive, KB-3-1 tox inconclusive, KB-V1 cytotox 7.3µM
Cc1cccc(N2C(=O)NC(=O)/C(=C\C=C\c3ccco3)C2=O)c1	SW480 rerep inconclusive, ELG1 DNA repair inconclusive, KB-3-1 tox inconclusive, MCF10A rereplic 15µM
Cc1ccc(N2C(=O)CC(=O)NC2=O)cc1	none (no result: ELG1 DNA repair)
O=C(c1cncc(Br)c1)N1CCN(S(=O)(=O)c2ccc3ccccc3c2)CC1	ELG1 DNA repair inconclusive
C=C1C(=O)O[C@@H]2C[C@@H](C)[C@@H]3C=CC(=O)[C@@]3(C)[C@@H](OC(=O)CC(=O)O[C@H]3[C@@H]4C(=C)C(=O)O[C@@H]4C[C@@H](C)[C@@H]4C=CC(=O)[C@]43C)[C@H]12	SW480 rerep inconclusive, ELG1 DNA repair inconclusive, MCF10A rereplic inconclusive
CC12CCC(O)CC1CCC1C2CCC2(C)C(C3=CC(=O)OC3)CCC12O (configuration not stated)	SW480 rerep 5.8µM, KB-3-1 tox 1.2µM, MCF10A rereplic inconclusive, KB-V1 cytotox 0.73µM (no result: ELG1 DNA repair)
CCC(=Nc1ccc(Cc2ccncc2)cc1)c1c(O)n(C)c(=O)n(C)c1=O	ELG1 DNA repair 7.3µM
Fc1ccc2c(c1)nnn2C1CCN(Cc2nnnn2CCc2ccccc2)CC1	none
CCCCCN1C(=O)c2ccccc2[C@@]2(C(=O)OCC)Cc3cc(Cl)ccc3[C@@H]12	KB-3-1 tox inconclusive (no result: SW480 rerep, ELG1 DNA repair, MCF10A rereplic)
Cc1nccn1-c1c([N+](=O)[O-])c(=O)n(C)c2ccccc12	MCF10A rereplic 10µM
O=c1c2ccccc2nc(/C=C/c2ccccc2O)n1-c1ccccc1O	ELG1 DNA repair 23µM (no result: SW480 rerep, KB-3-1 tox, MCF10A rereplic, KB-V1 cytotox)
CC(=O)O[C@H]1C(=O)[C@@]2(C)C([C@H](OC(=O)c3ccccc3)[C@]3(O)C[C@H](OC(=O)[C@H](O)[C@@H](NC(=O)Cc4ccccc4)c4ccccc4)C(C)=C1C3(C)C)[C@]1(OC(C)=O)CO[C@@H]1C[C@@H]2O (some centres not stated)	SW480 rerep 4.6µM, ELG1 DNA repair inconclusive, KB-3-1 tox 0.0073µM, MCF10A rereplic inconclusive, KB-V1 cytotox inconclusive
COC(=O)CSc1cc([N+](=O)[O-])cc2c1c(C1OCCO1)nn2-c1ccccc1	MCF10A rereplic inconclusive
CCN1CCC[C@@H](OC(=O)C(c2ccccc2)c2ccccc2)C1	none (no result: ELG1 DNA repair, KB-3-1 tox, KB-V1 cytotox)
CCOC(=O)[C@]12Cc3cc(C)ccc3[C@H]1N(CCC(=O)OC)C(=O)c1ccccc12	KB-3-1 tox 13µM, KB-V1 cytotox 4.1µM (no result: SW480 rerep, ELG1 DNA repair, MCF10A rereplic)
COc1cccc(-n2c(C)nc3ccccc3c2=O)c1	none
COc1ccc(-n2c(/C=C/c3cccc(F)c3)nc3ccccc3c2=O)cc1Cl	none (no result: SW480 rerep, ELG1 DNA repair, MCF10A rereplic)
CCCN1CCCC2Cc3nc(N)ncc3CC21 (configuration not stated)	none (no result: ELG1 DNA repair, KB-3-1 tox, KB-V1 cytotox)
